# Test results reported in publication PMC7862700, “An all-to-all approach to the identification of sequence-specific readers for epigenetic DNA modifications on cytosine”.
# Key:
# Assay in all cases: DAPPL (digital affinity profiling via proximity ligation, sequencing); 10 mM Tris-HCl pH 7.5, 50 mM NaCl, 1 mM DTT, 4% glycerol, room temperature, 30 min; GST-TFs on glutathione beads, 16-mer random dsDNA library, 0.1% formaldehyde crosslink after washing; high values mean tight binding
# Details in all cases: protein: recombinant; tags: N-terminal GST; dsDNA, one strand shown
# ETV1 = ETV1 (Homo sapiens, UniProt P50549 1-477)
# Outline: (§1)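 In yeast, human transcription factors were expressed with a GST fusion, then pulled down on glutathione beads and given DNA barcodes. Pooled with a tag-only sample, they were exposed to 200 nmole of a 16-mer random double-stranded DNA library (Tris/NaCl/DTT/glycerol buffer, room temperature, 30 min), washed, crosslinked with 0.1% formaldehyde, proximity-ligated using BsaI/T4 ligase for 1 h at 37 °C, PCR-amplified and read on an Illumina NextSeq500. Each hexamer's frequency of reads for a factor, divided by the matching frequency for the tag-only sample, gives the binding signal.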
# ERF = target: T1, ERF (Homo sapiens, UniProt P50548 1-548)
# T1 sequence: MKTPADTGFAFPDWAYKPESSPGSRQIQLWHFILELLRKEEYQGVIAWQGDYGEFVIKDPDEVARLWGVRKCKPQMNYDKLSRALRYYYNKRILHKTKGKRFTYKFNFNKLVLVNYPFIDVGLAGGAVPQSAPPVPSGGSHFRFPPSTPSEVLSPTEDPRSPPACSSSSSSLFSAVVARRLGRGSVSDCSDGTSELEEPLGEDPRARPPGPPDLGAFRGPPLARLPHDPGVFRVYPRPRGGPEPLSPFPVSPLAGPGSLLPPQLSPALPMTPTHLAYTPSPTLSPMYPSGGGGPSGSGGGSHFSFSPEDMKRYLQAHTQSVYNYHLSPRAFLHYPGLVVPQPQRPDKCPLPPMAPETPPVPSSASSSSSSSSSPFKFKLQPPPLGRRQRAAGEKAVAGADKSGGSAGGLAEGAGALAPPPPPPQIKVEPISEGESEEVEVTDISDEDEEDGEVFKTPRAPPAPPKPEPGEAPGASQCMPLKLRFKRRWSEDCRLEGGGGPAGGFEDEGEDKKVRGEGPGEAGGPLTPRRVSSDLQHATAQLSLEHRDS
# Outline: as §1
# ETV3L = target: T2, ETV3L (Homo sapiens, UniProt Q6ZN32 1-361)
# T2 sequence: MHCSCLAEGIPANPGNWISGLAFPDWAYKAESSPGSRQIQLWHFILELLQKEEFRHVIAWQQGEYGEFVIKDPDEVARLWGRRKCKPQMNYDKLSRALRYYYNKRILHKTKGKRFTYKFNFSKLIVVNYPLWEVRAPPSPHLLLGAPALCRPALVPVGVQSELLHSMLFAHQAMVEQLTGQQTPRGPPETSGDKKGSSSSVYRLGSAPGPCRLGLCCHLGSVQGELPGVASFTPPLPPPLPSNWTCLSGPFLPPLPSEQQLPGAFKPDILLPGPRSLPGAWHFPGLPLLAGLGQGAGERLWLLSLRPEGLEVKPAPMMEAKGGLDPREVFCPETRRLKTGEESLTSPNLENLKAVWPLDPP
# Outline: as §1
# ETS2 = target: T3, ETS2 (Homo sapiens, UniProt P15036 1-469)
# T3 sequence: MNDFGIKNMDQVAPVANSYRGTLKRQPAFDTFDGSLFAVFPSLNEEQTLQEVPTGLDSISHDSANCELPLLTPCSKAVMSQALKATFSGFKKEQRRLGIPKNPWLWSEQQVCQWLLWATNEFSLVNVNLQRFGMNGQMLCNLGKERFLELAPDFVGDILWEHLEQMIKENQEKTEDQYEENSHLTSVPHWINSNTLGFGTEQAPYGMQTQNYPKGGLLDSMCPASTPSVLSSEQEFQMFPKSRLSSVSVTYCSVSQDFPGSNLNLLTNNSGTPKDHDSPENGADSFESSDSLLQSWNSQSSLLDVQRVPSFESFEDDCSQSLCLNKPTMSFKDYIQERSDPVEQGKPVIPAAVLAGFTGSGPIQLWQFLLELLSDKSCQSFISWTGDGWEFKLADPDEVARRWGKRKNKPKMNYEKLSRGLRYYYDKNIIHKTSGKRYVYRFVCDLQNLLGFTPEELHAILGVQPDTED
# Outline: as §1
# SPDEF = target: T4, SPDEF (Homo sapiens, UniProt O95238 1-335)
# T4 sequence: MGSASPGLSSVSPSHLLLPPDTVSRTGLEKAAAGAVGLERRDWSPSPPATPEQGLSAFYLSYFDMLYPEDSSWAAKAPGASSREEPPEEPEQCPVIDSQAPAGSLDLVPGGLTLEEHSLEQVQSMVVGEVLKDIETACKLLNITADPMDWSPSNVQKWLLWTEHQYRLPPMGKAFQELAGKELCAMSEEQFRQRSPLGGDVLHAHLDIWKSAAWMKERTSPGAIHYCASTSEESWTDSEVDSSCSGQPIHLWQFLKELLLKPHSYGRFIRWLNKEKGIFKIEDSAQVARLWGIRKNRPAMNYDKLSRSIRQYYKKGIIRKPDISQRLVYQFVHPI
# Outline: as §1
# ETV7 = target: T5, ETV7 (Homo sapiens, UniProt Q9Y603 1-341)
# T5 sequence: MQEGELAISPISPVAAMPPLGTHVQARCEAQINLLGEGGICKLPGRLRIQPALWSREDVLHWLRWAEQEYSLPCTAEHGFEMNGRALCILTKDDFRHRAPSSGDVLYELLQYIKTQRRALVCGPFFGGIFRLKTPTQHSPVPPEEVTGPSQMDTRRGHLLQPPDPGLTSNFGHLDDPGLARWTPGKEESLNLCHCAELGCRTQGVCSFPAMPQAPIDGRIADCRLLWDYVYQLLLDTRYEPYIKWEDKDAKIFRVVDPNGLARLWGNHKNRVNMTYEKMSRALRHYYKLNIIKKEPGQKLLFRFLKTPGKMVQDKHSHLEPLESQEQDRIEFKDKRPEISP
# Outline: as §1
# ELF5 = target: T6, ELF5 (Homo sapiens, UniProt Q9UKW6-2 1-255)
# T6 sequence: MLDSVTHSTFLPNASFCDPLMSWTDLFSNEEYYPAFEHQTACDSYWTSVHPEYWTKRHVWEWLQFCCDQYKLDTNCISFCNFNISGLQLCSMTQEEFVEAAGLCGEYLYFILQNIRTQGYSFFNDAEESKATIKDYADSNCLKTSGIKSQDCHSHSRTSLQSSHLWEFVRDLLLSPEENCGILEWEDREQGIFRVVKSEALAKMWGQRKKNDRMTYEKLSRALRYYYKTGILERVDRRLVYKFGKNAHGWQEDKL
# Outline: as §1
# ETV3 = target: T7, ETV3 (Homo sapiens, UniProt P41162-2 1-143)
# T7 sequence: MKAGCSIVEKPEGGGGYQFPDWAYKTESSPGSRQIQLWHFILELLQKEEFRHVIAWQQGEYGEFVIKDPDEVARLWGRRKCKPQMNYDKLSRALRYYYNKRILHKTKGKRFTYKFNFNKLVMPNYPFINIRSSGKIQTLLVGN
# Outline: as §1
# ETV6 = ETV6 (Homo sapiens, UniProt P41212 1-452)
# Outline: as §1
# Chain of ETV6 (P41212 whole entry): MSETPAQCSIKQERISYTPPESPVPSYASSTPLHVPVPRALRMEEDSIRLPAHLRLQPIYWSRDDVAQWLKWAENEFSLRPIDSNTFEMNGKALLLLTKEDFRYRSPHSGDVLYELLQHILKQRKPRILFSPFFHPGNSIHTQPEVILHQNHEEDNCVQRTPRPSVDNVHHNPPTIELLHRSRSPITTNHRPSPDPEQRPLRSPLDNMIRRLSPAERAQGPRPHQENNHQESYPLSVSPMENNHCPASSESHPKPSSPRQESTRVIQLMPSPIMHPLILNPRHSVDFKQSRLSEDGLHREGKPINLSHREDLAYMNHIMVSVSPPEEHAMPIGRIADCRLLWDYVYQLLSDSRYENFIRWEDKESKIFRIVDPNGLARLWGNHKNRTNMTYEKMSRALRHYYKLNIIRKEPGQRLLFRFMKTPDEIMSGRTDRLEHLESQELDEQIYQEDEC
# Chain of ETV1 (P50549 whole entry, the tested form may be a part): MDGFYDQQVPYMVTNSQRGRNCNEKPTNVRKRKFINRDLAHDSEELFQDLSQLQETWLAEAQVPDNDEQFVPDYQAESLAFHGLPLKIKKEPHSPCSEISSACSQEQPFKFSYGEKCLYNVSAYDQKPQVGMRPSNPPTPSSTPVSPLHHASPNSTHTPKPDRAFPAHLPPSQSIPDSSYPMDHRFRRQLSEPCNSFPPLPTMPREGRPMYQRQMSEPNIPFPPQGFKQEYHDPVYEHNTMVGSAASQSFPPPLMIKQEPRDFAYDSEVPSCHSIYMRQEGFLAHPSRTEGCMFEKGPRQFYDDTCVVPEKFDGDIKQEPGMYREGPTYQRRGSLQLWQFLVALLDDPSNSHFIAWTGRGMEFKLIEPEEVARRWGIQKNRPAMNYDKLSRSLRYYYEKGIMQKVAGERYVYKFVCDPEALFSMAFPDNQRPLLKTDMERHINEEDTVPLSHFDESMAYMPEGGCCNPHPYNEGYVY
sequence,measurement,setting,value
CCCCTT,binding signal,ETV1,"1.63 fold enrichment (6-mer frequency, TF over GST control)"
same,binding signal,ERF,"1.53 fold enrichment (6-mer frequency, TF over GST control)"
same,binding signal,ETV3L,"1.47 fold enrichment (6-mer frequency, TF over GST control)"
same,binding signal,ETS2,"1.51 fold enrichment (6-mer frequency, TF over GST control)"
same,binding signal,SPDEF,"1.5 fold enrichment (6-mer frequency, TF over GST control)"
same,binding signal,ETV7,"1.56 fold enrichment (6-mer frequency, TF over GST control)"
same,binding signal,ELF5,"1.64 fold enrichment (6-mer frequency, TF over GST control)"
same,binding signal,ETV3,"1.51 fold enrichment (6-mer frequency, TF over GST control)"
same,binding signal,ETV6,"1.51 fold enrichment (6-mer frequency, TF over GST control)"
